Screens: PubChem BioAssay, National Center for Advancing Translational Sciences (NCATS)
Shown are actives, neighbours in structure and some others; about 4.7% of the full set was active somewhere.
D1 PAM – Potentiators of Human D1 Dopamine Receptor: qHTS | D(1A) dopamine receptor (Homo sapiens), P21728 | HEK293 TREx D1 cells, calcium flux, dopamine EC20 potentiation | potentiation, % at 10 µM | hit rate 0.036% among 360,000; in the data active means potentiation above about 30%
D1 ag – Allosteric Agonists of the Human D1 Dopamine Receptor: qHTS. activation, % at 2 µM. hit rate 1% among 360,000. HEK293 T-REx D1 cells, calcium flux, agonist mode. D(1A) dopamine receptor (Homo sapiens), P21728
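Inducible HEK293 T-REx D1 cells, force-coupled to calcium signalling, were plated at 4000 cells/well with tetracycline and held overnight at 30 C. After no-wash calcium dye loading, compound-evoked calcium rise over 180 s flagged agonists.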
D1 antag – Antagonist of Human D 1 Dopamine Receptor: qHTS; D(1A) dopamine receptor (Homo sapiens), P21728; HEK293 TREx D1 cells, calcium flux, dopamine EC80; hits give low values; activity change, negative = inhibition, % at 10 µM; hit rate 3.2% among 360,000; in the data active means activity change below about -30%
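After overnight tetracycline induction at 30 C, force-coupled D1 HEK293 cells took up a no-wash calcium dye at room temperature. Compounds were added and monitored 180 s, and the response to EC80 dopamine was then recorded.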
TRHR agonist – qHTS for Small Molecule Agonists and Allosteric Enhancers of Human TRH Receptor: Primary Screen for Agonists; Thyrotropin-releasing hormone receptor (Homo sapiens), P34981; TRHR cells, calcium flux fluo-8, FDSS agonist mode; activation, % at 2 µM; hit rate 0.18% among 360,000; AID 493084, 2011
Target sequence (P34981 whole entry, looked up): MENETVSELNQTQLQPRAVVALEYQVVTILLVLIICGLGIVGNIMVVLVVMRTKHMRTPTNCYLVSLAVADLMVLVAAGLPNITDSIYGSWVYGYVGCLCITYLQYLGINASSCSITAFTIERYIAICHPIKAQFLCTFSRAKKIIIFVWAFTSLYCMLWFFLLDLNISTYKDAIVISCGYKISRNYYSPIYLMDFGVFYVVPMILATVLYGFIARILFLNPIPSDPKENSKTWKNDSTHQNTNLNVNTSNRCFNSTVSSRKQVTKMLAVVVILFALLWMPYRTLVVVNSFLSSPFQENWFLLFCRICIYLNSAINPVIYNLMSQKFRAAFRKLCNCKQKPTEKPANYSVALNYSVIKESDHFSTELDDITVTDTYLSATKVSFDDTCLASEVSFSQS
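Agonist-mode FDSS calcium read (Ex 480/Em 530, 1 s cycles) in 1536-well TRHR cells with fluo-8 dye, after 10-cycle baseline and 23 nL compound addition; TRH at EC20 (10 nM final) added afterwards for the enhancer phase.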
TRHR enhancer – qHTS for Small Molecule Agonists and Allosteric Enhancers of Human TRH Receptor: Primary Screen for Enhancers. TRHR cells, fluo-8 calcium fluorescence, EC20 TRH enhancement. enhancement, % at 2 µM. Thyrotropin-releasing hormone receptor (Homo sapiens), P34981. hit rate 0.66% among 360,000; in the data active means enhancement above about 30%
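Enhancer read-out: after compound pinning and an initial kinetic agonist-mode read, an EC20 of TRH (10 nM final) was injected and fluo-8 calcium signal (Ex 480/Em 530) followed at 1 s/cycle for 100 cycles in TRHR-expressing cells.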
Large screens that a line does not name were inactive; ! = a repeat was not active. Unless noted, no stated cut-off is given here; in the data, active means activation above about 30%; inactive means the rest.

CCCCNC(=O)C1CCN(C(=O)N2CC(C)Oc3ccc(Cl)cc32)CC1 (configuration not stated)	none
CSc1nc(-c2ccc(Cl)cc2Cl)[nH]c(=O)c1C#N	none
COC(=O)c1[nH]c2cc(OC)ccc2c1NC(=O)CCN1CCN(Cc2ccc3c(c2)OCO3)CC1	D1 antag -86
Cc1cccc(CSc2nnc(-c3cccs3)n2Cc2ccco2)c1	D1 antag -36
CCN(CC)C(=O)c1ccc(Nc2nnc(C)c3ccccc23)cc1	none
CN(C)S(=O)(=O)c1ccc(NC=O)cc1	none
CCOc1ccc(NC(=O)Cn2cc(S(=O)(=O)N3CCN(c4ccccc4F)CC3)c3ccccc3c2=O)cc1	none
CCn1c(C)c(C)c2cc(C(=O)NCc3ccc(N(C)C)cc3)ccc21	none
CCOC(=O)c1sc(NC(=O)CSc2n[nH]c(-c3ccncc3)n2)c(C#N)c1C	none (no result: D1 antag)
Cc1cccc(NC(=O)c2nc[nH]c2C(=O)NC2CCN(C(=O)OC(C)(C)C)CC2)c1	none (no result: D1 antag)
OCC(O)CN1CCCC1 (configuration not stated)	D1 antag -31.9
O=C(NCCc1ccccc1)C(=O)Nc1nccs1	D1 ag 32.6
CC(=O)NC(Cc1cccc(C)c1)C(=O)NC1CCN(S(=O)(=O)c2ccccc2)CC1 (configuration not stated)	D1 antag -35.6
CCN(CC(=O)Nc1c(F)cccc1F)C(=O)C1CCN(S(=O)(=O)c2ccc(C)cc2C)CC1	none
COc1cc(Cl)c(C)cc1NC(=O)CCc1c(C)nc2c3cccnc3nn2c1C	none
S=C(NCc1ccccc1Cl)Nc1ccccc1Cl	none
Cn1cc(Br)c(NS(=O)(=O)c2ccc(Cl)s2)n1	none
O=C(CCn1c(=O)sc2ccccc21)NCc1ccc2c(c1)OCO2	none
CS(=O)(=O)c1ccc2nc(NC(=O)c3ccc(Cl)cc3)sc2c1	none
CC(=O)c1ccc(OC2OCCOC2Oc2ccc(C(C)=O)cc2)cc1 (configuration not stated)	D1 antag -39.0
CCCCOC(=O)c1ccc(NC(=O)c2cc(=O)c3ccccc3o2)cc1	none
Cc1ccc(CNC(=O)/C=C/c2c(Cl)cccc2Cl)cc1	D1 antag -36.2
Cc1c(CN2CCC(n3nccc3NC(=O)C3CCOC3)CC2)[nH]c2ccccc12 (configuration not stated)	none
Clc1ccc2nc3c4ccccc4cnn3c2c1	none
CCOc1ccc(CC(=O)Nc2c(C(=O)c3ccc(C)cc3)oc3ccccc23)cc1OCC	none
O=c1c2c([N+](=O)[O-])cc([N+](=O)[O-])cc2sn1-c1ccc(Br)cc1	none
CS(=O)(=O)N(CC(=O)NCc1ccccc1)C1CCCCC1	D1 antag -61.4
O=C(/C=C/c1cccc([N+](=O)[O-])c1)OC1CCCCC1=O (configuration not stated)	none
COC(=O)C1=CO[C@@H](C)[C@H]2CN3CCc4c([nH]c5ccccc45)[C@@H]3C[C@H]12	D1 antag -52
Cc1csc2nc(-c3ccc(NS(=O)(=O)c4cc(F)ccc4F)cc3)cn12	none
CCN1CCN(c2cc(N3CCc4ccccc4C3)c(F)cc2[N+](=O)[O-])CC1	D1 antag -40.2
CC1CN(C(=O)N2c3ccccc3Sc3ccccc32)CC(C)O1 (configuration not stated)	D1 antag -33
CCOc1ccc(N2CC(NC(=O)/C=C\c3ccc4c(c3)OCO4)CC2=O)cc1 (configuration not stated)	none (no result: D1 antag)
Cc1ccc(CN2C(=O)c3ccccc3Sc3ccc(C(=O)NCCCN4CCOCC4)cc32)cc1	D1 ag 43!
Cc1cc(C)nc(SCCCNCc2ccc(Br)cc2)n1	D1 ag 36
CCOc1ccc(C(=O)Nc2ccc(-c3nc4cc(CC)ccc4o3)cc2)cc1	none
Cn1nc(C(F)(F)F)c2cc(NC(=O)OCc3ccc(F)cc3)sc21	none
O=S(=O)(NCCN1CCOCC1)c1cc(Cl)c(Cl)cc1Cl	D1 antag -31
O=C(CSc1nc2c([nH]c3ccccc32)c(=O)n1-c1ccccc1)Nc1ccc(Cl)c(Cl)c1	none
N#Cc1ccsc1NC(=O)c1ccc(Cl)c([N+](=O)[O-])c1	D1 ag 39.2, D1 antag -37.8
O=C(CC1N=C2c3ccccc3N=C(SCc3cccc(F)c3)N2C1=O)NCc1cccs1 (configuration not stated)	none
Cc1nnsc1C(=O)N/N=C/c1ccc2ccccc2c1O	D1 ag 138, TRHR agonist 65
CSCCC(NC(=O)COc1ccccc1)C(=O)N1CCCCC1 (configuration not stated)	none
CCC1CN(C(=O)C2CCN(S(=O)(=O)c3c(C)noc3/C=C/c3ccccc3F)CC2)c2cc(C)ccc2O1 (configuration not stated)	none
CCC(=O)Nc1ccccc1-c1nc2ccccc2n(CC(=O)c2ccc(Cl)cc2)c1=O	none
O=C(CNCC1CCCCC1)Nc1ccc(OC(F)(F)F)cc1	D1 ag 93, D1 antag -42
Cc1cccc(CSc2nc(=O)c3c(n2C)NC(=O)CC3c2cc(F)cc(F)c2)c1 (configuration not stated)	none
CCOC(=O)c1ccc(-n2c(CN3CCN(CCO)CC3)nc3ccc([N+](=O)[O-])cc3c2=O)cc1	TRHR enhancer 37
CC(=O)Nc1ccc(S(=O)(=O)NNC(=O)c2cccc([N+](=O)[O-])c2)cc1	none
COc1cccc(C(=O)NCC(c2ccc(N(C)C)cc2)N2CCc3ccccc32)c1OC (configuration not stated)	none
Cc1nn(C)c2c1c(-c1ccccc1)cc(=O)n2Cc1ccc(Cl)cc1	TRHR enhancer 39
CC(C)c1ccc(NC(=O)Cn2cc(S(=O)(=O)Cc3ccccc3Cl)c3ccccc32)cc1	none
COc1cccc(-c2csc3nc[nH]c(=O)c23)c1	D1 antag -34
Cc1ccc(C(OC(=O)c2ccco2)C(=O)NC(C)(C)C)cc1 (configuration not stated)	D1 antag -44
Cc1nc(-c2cc(C#N)c(Sc3cccc(C(F)(F)F)c3)nc2C)cs1	D1 ag 30.2, D1 antag -55.2
COc1ccc(CCNC(=O)CSc2n[nH]c(-c3ccccc3Cl)n2)cc1OC	none
CN1CCN(C(=O)c2ccc(COc3ccc(Cl)cc3Cl)cc2)CC1	D1 antag -54.5
COc1ccc(CCN(C)C2CCCN(S(=O)(=O)c3ccc(C)cc3)C2)cc1OC (configuration not stated)	D1 antag -37.2
Cc1ccn2c(=O)cc(COc3ccc(NC(=O)COc4ccc(Cl)cc4)cc3)nc2c1	none
COc1cc(O)c(C(CCN2CCCCC2)c2ccc(N(C)C)cc2)c(OC)c1 (configuration not stated)	D1 antag -33.5
COc1ccccc1C(=O)NC(CCSC)C(=O)OC(C)C(N)=O (configuration not stated)	TRHR enhancer 36.0
COC(=O)c1ccc(CSc2nc(C)nc3c2c(=O)n(C)c(=O)n3C)o1	D1 antag -39.2
O=C(COC(=O)c1cc(=O)[nH]c2ccc(Br)cc12)c1ccccc1	TRHR enhancer 33
